RmlCD inh 1536: inhibitors of Mycobacterium tuberculosis RmlC and RmlD coupled enzymes; 0.03% of 160,000 active; inhibition, % at 3.6 µM; AID 1533; P9WH09+P9WH11; RmlC+RmlD coupled enzyme assay, percent inhibition; primary screen in compound mixtures; in the data active means inhibition mostly above about 34%, no sharp cut-off
Target sequence (P9WH09 whole entry, looked up): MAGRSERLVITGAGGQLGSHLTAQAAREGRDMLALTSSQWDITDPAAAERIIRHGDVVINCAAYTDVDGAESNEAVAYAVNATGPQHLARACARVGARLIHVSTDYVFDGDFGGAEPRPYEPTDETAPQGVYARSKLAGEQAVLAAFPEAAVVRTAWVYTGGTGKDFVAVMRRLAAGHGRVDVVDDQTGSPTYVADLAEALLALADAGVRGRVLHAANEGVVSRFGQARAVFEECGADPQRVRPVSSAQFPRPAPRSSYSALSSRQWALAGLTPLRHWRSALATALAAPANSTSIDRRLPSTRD
Target sequence (P9WH11 whole entry, looked up): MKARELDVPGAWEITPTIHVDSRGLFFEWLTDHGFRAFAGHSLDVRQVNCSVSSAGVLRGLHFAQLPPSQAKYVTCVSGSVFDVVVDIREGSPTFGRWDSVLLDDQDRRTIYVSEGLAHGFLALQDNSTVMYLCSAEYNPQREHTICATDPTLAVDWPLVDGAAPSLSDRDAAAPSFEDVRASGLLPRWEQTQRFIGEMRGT
YopH inh: inhibitors of Yersinia enterocolitica YopH tyrosine phosphatase | fluorescence Ex485/Em525 | inhibition, % (concentration not given with the values) | 0.16% of 140,000 active; in the data active means inhibition above about 50%
Active calls of the source: *; u = inconclusive; x = not tested or not shown. The full list was thinned out, with hits kept by preference.

SMILES	RmlCD inh 1536	YopH inh
COc1ccc(-c2cc(C(=O)O)c3c(C)nn(-c4ccccn4)c3n2)cc1	x	-9.4
COC(=O)c1cc(=O)c2cccc(OC)c2[nH]1	62.4*	x
Cc1cccc(NC(=O)N2CCCC2C(=O)Nc2ccccc2)c1 (stereo unspecified)	3.3	x
COC(=O)N(NC(=O)C(O)(CCC(C)C)CCC(C)C)c1ccccc1	x	69.7*
Cc1cc(C)nc(SCC(=O)Nc2sc3c(c2C#N)CCC(C)C3)n1 (stereo unspecified)	x	93.5*
N/C(=N\OS(=O)(=O)c1ccc2ccccc2c1)c1ccccn1	4.3	x
N#C/C(=C\c1cccnc1)c1nc2ccccc2[nH]1	14.3	x
COc1ccc(C(=O)C2CCCN(C/C=C/c3ccccc3OC)C2)c(OC)c1 (stereo unspecified)	13.3	x
COc1ccc(N2C(=O)[C@@H]3[C@H](C2=O)[C@H]2c4ccccc4C=CN2[C@@H]3C(=O)Nc2ccccc2)cc1	10.9	5.1
NC(=O)c1cccc(C(N)=O)n1	11.0	x
Cc1cc(C)cc(N2C(=O)CSC2c2ccccn2)c1 (stereo unspecified)	-1.6	x
O=C(NCc1cccnc1)c1ccc(Cl)c(S(=O)(=O)Nc2ccccc2C(=O)NCc2cccnc2)c1	-6.8	x
O=C1C(=O)c2cccc3cccc1c23	-4.2	-28.0
Cc1cc(N2CCCc3ccccc32)n2ncnc2n1	5.9	-4.8
Nc1ccc(CN2CCOCC2)cc1	5.9	x
CCCCNC(=O)C1CCN(S(=O)(=O)N2CCCCCC2)CC1	x	-19.8
COc1cccc(C(=O)Nc2sc3c(c2C#N)CCN(C(C)=O)C3)c1	10.1	x
COCCNC(=S)N1CCCC(CO)C1 (stereo unspecified)	-3.3	x
COC(=O)C1=C(C)Nc2[nH]c(=S)[nH]c(=O)c2C1c1ccc(O)cc1 (stereo unspecified)	-13.9	x
CCOC(=O)N/N=C/c1ccc(N(CC)CC)cc1O	5.4	-25.5
CCC(=O)N(C1=C(NC)C(=O)c2ccccc2C1=O)C(C)C	-3.4	x
CCN(CC(=O)NC(C)C)Cc1nc2c(Br)cc(Br)cc2c(=O)[nH]1	3.0	x
COc1cc(C2C(C(=O)OC(C)C)=C(C)Nc3[nH]c(=O)[nH]c(=O)c32)ccc1O (stereo unspecified)	13.3	50.9*
O=C(CCl)c1ccc2c(c1)CCN2C(=O)C1CCCCC1	36.3	x
[O-]/[N+](=C\c1ccc(OC(F)F)cc1)c1ccccc1	5.0	55.3*
SMILES	RmlCD inh 1536	YopH inh
Cn1c2ccccc2c(=O)n2c(=O)c3ccccc3cc12	x	101.2*
CN1CCc2c(sc3c2C(=O)NC(c2cccc(OC(=O)c4cccs4)c2)N3)C1 (stereo unspecified)	5.6	72.1*
CCOC(=O)c1nc(C)n(-c2ccc([N+](=O)[O-])cc2)n1	-7.4	x
C=CCc1cccc2cc(C(=O)Nc3ccc(F)cc3)c(=O)oc12	x	-42.8
COc1ccc2c(c1)CCc1c(C(=O)N3CCCCCC3)noc1-2	45.8	-39.3
COc1ccc(NC(=O)/C(=C\c2cccnc2)NC(=O)c2cccs2)cc1	-5.8	-11.9
CC1CC(=O)N(c2ccc(Br)cc2)C(=O)C1	-3.0	x
O=C(NN1CCN(Cc2ccccc2)CC1)c1ccc(N2CCOCC2)c([N+](=O)[O-])c1	5.0	x
Cc1cccn2c(=O)c(C=Nc3ccc(Cl)cc3)c(NCCO)nc12	-2.3	-32.9
Cc1oc2ccccc2c1-c1cn2c(n1)SCC2	x	55.4*
O=C(CCSCc1ccccc1Cl)NC1CCCCC1	-6.4	x
Cc1cc(=O)oc2cc(NS(=O)(=O)c3ccccc3)ccc12	42.9*	x
COC(=O)N(NC(=O)C(O)(c1ccccc1)c1ccccc1)c1ccccc1	7.3	18.3
CC(=O)NC1=C(N(C)C2CCS(=O)(=O)C2)C(=O)c2ccccc2C1=O (stereo unspecified)	u	74.0*
O=c1oc2c(CN3CCOCC3)c(O)ccc2c2c1CCCC2	44.3*	-14.3
CCn1cc(C(=O)Nc2nnc(C)s2)c(=O)c2cc(F)c(N3CCN(C(=O)c4ccco4)CC3)cc21	x	3.7
CCO/C=C1/C(=O)N(Cc2ccccc2)C(=O)c2ccccc21	8.7	101.4*
O=C1CC(c2ccccc2)c2cc(O)ccc2O1 (stereo unspecified)	x	70.0*
Cn1c(-c2ccccc2)cc(=O)c2ccccc21	x	-3.9
O=C(NC(C(=O)O)c1ccccc1)c1ccc(S(=O)(=O)N2CCOCC2)cc1 (stereo unspecified)	-8.4	50.3*
Nc1nnc(-c2cc3c(ccc4ccccc43)oc2=O)s1	10.4	x
Cc1cc(C)c(C(=O)Nc2ccc(Br)c(C(F)(F)F)c2)c(C)c1	-6.0	-26.2
Cc1ccc(-c2cc(=O)[nH]c3ccccc23)cc1	x	-42.8
O=C1C2=C(c3ccccc31)[N+](=O)[C@@H]1CCCC[C@@H]1N2[O-]	8.0	58.6*
Cc1ccc(S(=O)(=O)N2CCOCC2)cc1NC(=O)CNCC1CCCCC1	9.8	x
SMILES	RmlCD inh 1536	YopH inh
CCO/C=C1/C(=O)N(CC)c2ccccc21	x	2.0
O=C(Nc1ccc(F)cc1)/C(=C1/CCCCCN1)[N+](=O)[O-]	-6.4	x
COc1ccc(OC)c2[nH]c(C(=O)O)cc12	x	-32.0
CCOC(=O)C(=CNc1ccc(OC)cc1[N+](=O)[O-])C(=O)OCC	1.9	x
CCOC(=O)c1c(NC(=O)c2nn(CC)cc2Br)c(C#N)nn1-c1ccccc1	24.1	52.2*
COc1ccc(-c2cc(C(F)(F)F)n3nc(C(=O)Nc4cc(C)on4)cc3n2)cc1OC	9.9	-28.0
Cc1cccc(OCCCCc2c(C)n[nH]c2C)c1	-38.5	70.2*
CC(C)NCCCCOc1ccc(Br)cc1Cl	0.8	x
CC1(C)C(CSc2nc3ccccc3[nH]2)C1(Cl)Cl (stereo unspecified)	-5.6	x
COC(=O)c1c(C(C)=O)c(C)n(C)c1C	60.7	x
Cc1cc(C)c(CN2CCN(Cc3ccc(C)o3)C(CCO)C2)c(-n2cccn2)c1 (stereo unspecified)	6.8	x
CCN(CC)CCN(C(=O)Cn1nnc(-c2ccc(C)o2)n1)C(C(=O)NC(C)(C)C)c1cccs1 (stereo unspecified)	10.3	x
COCC(=O)NC1CC2CCC(C1)N2C(=S)Nc1ccccc1C(=O)OC (stereo unspecified)	-5.1	x
COc1ccc(Cc2nccc3cc(OC)c(OC)cc23)cc1OC	x	66.8*
CC1=C(C(=O)OCC(C)C)C2(O)C(=O)c3ccccc3C2(O)N1 (stereo unspecified)	x	68.7*
Cn1c(-c2ccccc2)c(/C=N/NC(=O)c2ccc(O)cc2)c2ccccc21	78.0	x
N#Cc1c(N2CCCC2)nc(N)c2c(N)nc(N3CCCC3)cc12	x	101.3*
Cc1[nH]n(-c2ccccc2)c(=O)c1C(C[N+](=O)[O-])c1ccc(Cl)cc1 (stereo unspecified)	3.9	75.6*
O=C(CC1CS(=O)(=O)CC1CC(=O)Nc1ccc2c(c1)OCCO2)Nc1ccc2c(c1)OCCO2 (stereo unspecified)	-2.2	x
c1ccc(-c2csc3ncnc(NCCCN4CCOCC4)c23)cc1	x	50.9*
O=c1oc2c(CN3CCOCC3)c(O)ccc2c2ccccc12	x	11.2
Nc1nnnn1CC(=O)N/N=C/c1ccccn1	6.2	x
Cc1cccc(C)c1NC(=O)COC(=O)C1CC(=O)N(Cc2ccccc2)C1 (stereo unspecified)	-11.2	x
CC(=O)c1ccc(N2CCN(C(=S)NCCCN(C)C)CC2)cc1	-11.4	x

Screening data: PubChem, several laboratories
